Source: PubChem BioAssay
MITF primary: blocks human microphthalmia-associated transcription factor; O75030; AlphaScreen MITF homodimerization, bead proximity signal; inhibition, % at 2.6 µM; 650,000 compounds, 0.91% hits; in the data active = inhibition above about 50%;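 also: 0% = vehicle wells with protein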
TEAD-YAP inh: TEAD-YAP interaction inhibition | HEK-TIYL cells, TEAD-Gal4/YAP UAS-luciferase luminescence | inhibition, % at 9.12 µM | 640,000 compounds, 1.4% hits; in the data active = inhibition above about 32%;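 also: 0% = median of test compound wells and 100% = reference inhibitor wells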
GPR151 ag: activates the human receptor GPR151. Q8TDV0. PathHunter beta-arrestin GPR151 cells, luminescence. activation, % at 11.2 µM. 650,000 compounds, 1% hits. AID 1508602; in the data active = activation above about 4.9%;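 also: 0% = median of compound wells and 100% = cells with positive control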
Target sequence (Q8TDV0 whole entry, looked up): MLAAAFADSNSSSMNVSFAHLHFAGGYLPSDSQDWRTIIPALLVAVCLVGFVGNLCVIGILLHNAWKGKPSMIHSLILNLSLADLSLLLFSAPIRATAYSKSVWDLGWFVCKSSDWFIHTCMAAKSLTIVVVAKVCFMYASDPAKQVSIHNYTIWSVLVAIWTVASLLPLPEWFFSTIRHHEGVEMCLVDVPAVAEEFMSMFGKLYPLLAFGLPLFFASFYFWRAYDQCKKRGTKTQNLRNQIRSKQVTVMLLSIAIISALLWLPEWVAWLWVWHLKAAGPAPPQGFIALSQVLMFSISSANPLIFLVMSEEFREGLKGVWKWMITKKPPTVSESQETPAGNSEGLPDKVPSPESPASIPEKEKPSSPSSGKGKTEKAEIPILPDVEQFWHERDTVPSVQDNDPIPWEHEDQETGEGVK
FBW7 activator: activators of human E3 ligase FBW7; AlphaScreen FBW7–phospho-cyclin E peptide binding, activator screen; normalized activity (activation), % at 26.1 µM; 650,000 compounds, 0.13% hits; in the data active = normalized activity above about 1.9%;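 also: purified mutant Fbw7 with reduced substrate affinity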
* = called active by the depositor. An excerpt weighted towards active compounds, which were near 3.5% of everything screened.

SMILES | MITF primary | TEAD-YAP inh | GPR151 ag | FBW7 activator
FC(F)(F)c1ccc(Nc2nc(Nc3ccc4c(c3)OCO4)c3[nH]cnc3n2)cc1 | 8 | 1 | -1 | 0
Cc1cc(C)c(NC(=O)Cn2cnc3ccccc32)c(C)c1 | 2 | 42* | 3 | 0
CC(C)OC(=O)CSc1nc2c(c(-c3ccc(O)cc3)c1C#N)CCCC2 | 4 | 48* | 1 | 0
O=C1C(N2CCCCC2)=C(N2CCOCC2)C(=O)c2ccccc21 | 5 | 10 | 0 | 0
CCCOc1ccccc1OCC(=O)O | 2 | -6 | 0 | 0
O=c1c(O[C@@H]2O[C@H](CO)[C@H](O)[C@H](O)[C@H]2O)c(-c2ccc(O)c(O)c2)oc2cc(O)cc(O)c12 | -9 | -7 | 0 | 0
CN(C)c1ncn(-c2ccc(Nc3nccc(-c4cncc(N5CCOCC5)c4)n3)cc2)n1 | -5 | 63* | 0 | 0
COC(=O)c1ccc(NC(=O)/C(=C\c2cccc([N+](=O)[O-])c2)NC(=O)c2ccccc2)cc1 | -1 | -7 | -1 | 0
COc1cc(-c2noc(C3CC(=O)N(c4ccc(C)cc4C)C3)n2)cc(OC)c1OC (stereo unspecified) | -1 | 44* | -1 | 0
CC1CCc2sc(NC(=O)c3ccccc3Br)c(C(N)=O)c2C1 (stereo unspecified) | 12 | -14 | 0 | 0
CCn1c(CNC(=O)C23CC4CC(CC(C4)C2)C3)nnc1SCc1ccc(Br)cc1 | -9 | 4 | 1 | 0
CCc1ccc2nc3sc(C(=O)NCc4ccco4)c(N)c3cc2c1 | 41 | 53* | -1 | 0
CNS(=O)(=O)c1ccc(N2CCC(Cc3ccccc3)CC2)c([N+](=O)[O-])c1 | 5 | -1 | 3 | 0
CC(=O)c1cccc(-c2nc(NCCc3ccc(O)cc3)c3ncn(-c4ccsc4)c3n2)c1 | 7 | 82* | 2 | 0
Cc1cc(C=C2C(=O)c3ccccc3C2=O)c(C)n1-c1cc(C(=O)O)cc(C(=O)O)c1 | 64* | 0 | 1 | 0
COc1ccc(Nc2nccc(-c3cncc(N4CCOCC4)c3)n2)cc1 | 3 | 61* | 0 | 1
COc1cc(/C=N/NC(=O)c2ccco2)ccc1OCc1ccc([N+](=O)[O-])cc1 | 31 | -71 | -1 | 1
COc1ccc(CN2C[C@@H]3C[C@@H](c4cc(F)cc(F)c4)N4CCC[C@@]34C2=O)cc1 | 15 | -6 | 0 | 0
Cc1nn(-c2ccc(F)cc2)c2sc(C(=O)NCc3ccc(S(N)(=O)=O)cc3)cc12 | -1 | 40* | 0 | 0
Cc1ccc2c(c1)C=C/C(=C\c1cccc[n+]1C)N2C | 12 | 84* | 1 | 0
CN1CCN(C(c2ccccn2)c2cc(Cl)c3cccnc3c2O)CC1 (stereo unspecified) | 28 | 7 | 1 | 0
O=C(Nc1ccccc1)C1=C(c2ccccc2)S(=O)(=O)CCS1(=O)=O | 11 | 81* | 1 | 1
COc1ccc(S(=O)(=O)n2c(SCC(=O)Nc3ccc(Oc4ccccc4)cc3)nc3ccccc32)cc1 | 6 | 1 | 1 | 0
N[C@H](Cc1cccc(C(F)(F)F)c1)c1nc2ccc(-c3cn[nH]c3)cc2c(=O)[nH]1 | 4 | 19 | -2 | -1
Cc1noc(C)c1-c1nc(C(=O)NCc2cccc(C(F)(F)F)c2)cs1 | 15 | 8 | -1 | 0
SMILES | MITF primary | TEAD-YAP inh | GPR151 ag | FBW7 activator
COc1ccc(Br)cc1C(=O)N/N=C/c1cccc(OC)c1O | 10 | 22 | 1 | 0
COc1ccccc1Nc1nc(C2(C)CC(CC(C)C)C(=O)O2)cs1 (stereo unspecified) | 8 | 55* | -1 | 0
CCc1ccc(NCn2nc(C)cc2C)cc1 | -2 | -1 | 1 | 0
C1=C(c2ccc3c(c2)CN(Cc2nccs2)CCO3)CCCC1 | 2 | 2 | 1 | 0
COC(=O)c1ccc(OCC2c3cc(OC)c(OC)cc3CCN2C(=O)c2ccccc2C(F)(F)F)cc1 (stereo unspecified) | 14 | -1 | 0 | 0
O=C1OCC2=C1C(c1ccc3c(c1)OCO3)Nc1ccc3ccccc3c12 (stereo unspecified) | -8 | 54* | 2 | 0
COc1cc2nc(N(C)C)nc(N)c2cc1OC | 17 | 61* | 0 | 0
O=C(Cn1nnc(-c2ccccc2)n1)N/N=C/c1cc(Cl)ccc1O | 57* | -1 | 0 | 0
O=C1NC(=S)S/C1=C\c1cccc(OS(=O)(=O)c2ccc([N+](=O)[O-])cc2)c1 | -5 | -1 | 0 | 0
O=C(Nc1cccc2c(NC(=O)c3ccc([N+](=O)[O-])o3)cccc12)c1ccc([N+](=O)[O-])o1 | 20 | 1 | -1 | 1
COc1cc(C(=O)Nc2ccc3c4c(cccc24)CC3)cc(OC)c1OC | 11 | 53* | 0 | 0
OCCOCCN1CCN(Cc2ccc(Br)cc2)CC1 | -9 | 11 | 2 | 0
CC(C)S(=O)(=O)C1=NSC2=NC(=O)/C(=C\c3ccc(Br)o3)C(=N)N21 | 84* | 8 | 0 | -1
COc1ccc(NC(=O)/C(C#N)=C\c2ccccc2O)cc1 | 19 | 40* | -3 | 0
CCOC(=O)Nc1c(C)cc(C)cc1[N+](=O)[O-] | 8 | 50* | 0 | 0
Cc1ccc(Oc2ccc(-c3cnc4ccccc4n3)cc2[N+](=O)[O-])cc1C | 1 | 14 | 0 | 1.9*
CCOc1cc(Br)c(/C=C2/NC(=O)NC2=O)cc1OCC | 7 | 44* | 0 | 0
O=C(O)c1ccc(NCc2ccc(Cl)cc2)c([N+](=O)[O-])c1 | 2 | 38* | -1 | 0
CCC/C(=N/NC(=O)c1ccc(O)cc1)c1ccccc1 | 7 | -24 | 0 | 0
CCOC(=O)c1ccc(Nc2c(N)c(=O)oc3ccccc23)cc1 | 3 | 52* | 0 | 0
CN1CCN(Cc2cnc(-c3ccccc3)s2)CC1CCO (stereo unspecified) | 14 | -18 | -1 | 0
OCCNc1nc(-c2ccc(N3CCOCC3)nc2)nc2c1ncn2-c1ccccc1 | 5 | 61* | -1 | 0
COc1ccc(-c2cnc3c(Nc4cc(OC)c(OC)c(OC)c4)nccn23)cc1 | -3 | -8 | 1 | 0
Cn1c(=O)oc2cc(S(=O)(=O)N3CCn4c3nc3ccccc34)ccc21 | 3 | -11 | 1 | 0
COCCNC(=O)c1ccc2c(c1)CC(c1nc3ccc(-c4ccnc(N)n4)cc3[nH]1)CO2 (stereo unspecified) | 13 | -8 | 0 | 0
CCOc1ccccc1NC(=O)c1cccs1 | -8 | -6 | 0 | 0
Nc1cc([N+](=O)[O-])ccc1N1CCOCC1 | -2 | 3 | 0 | 0
O=C(N/N=C/c1cc(Cl)cc(Br)c1O)c1ccncc1 | 98* | 47* | 0 | 0
COc1cc(OC)c(OC)cc1/C=N/Nc1ccccn1 | 5 | 15 | -1 | 0
